The list is not random: actives were taken first. Their share in the collection is about 2.5%.
Mot1-301 SUMO – yeast Mot1-301 growth rescue at high temperature, primary screen, SUMOylation pathway inhibitor project, S. cerevisiae, ATP luminescence, 38.5C | growth rescue, % at 18.8 µM | S. cerevisiae Mot1-301 growth rescue; percent above DMSO median, 100 means doubled | 1% of 320,000 active;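 active = every valid replicate shows activation above 250% relative to neutral control wells; inactive = the rest, any valid replicate at or below 250%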;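 note: OY570 slx delta 5 strain wells were the positive control but not used for scaling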
V-ATPase pH – regulators of yeast V-ATPase proton pumping, primary screen, pHLuorin cytosolic pH fluorescence. response, % at 10 µM. AID 504577, 2011. S. cerevisiae. 0.37% of 350,000 active; in the data active = response mostly above about 7.3%, no sharp cut-off; inactive = mostly below about 5.4%; note: actives read high
AI-2 QS modul – Vibrio harveyi AI-2 quorum sensing modulators, primary screen, JMH597 strain, luminescence/OD600 ratio. Vibrio harveyi JMH597 AI-2 luminescence/OD600 ratio, 9 h; stronger effect = lower value; strain lacks LuxN and CqsS sensors; 0 = neutral-control median. activity change, % at 7.5 µM. 0.4% of 300,000 active. AID 2094, 2009; in the data active = activity change below about -75%, passing the limit was not always enough;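 note: luminescence divided by OD600 gain over 9 h not by final OD600 alone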
Efflux pump inh – inhibitors of Candida efflux pumps in yeast, primary screen, S. cerevisiae, Nile Red, multiplex. S. cerevisiae Candida pump triplex. inhibition, % at 10 µM. 0.44% of 330,000 active. AID 485275, 2010;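 active = plate passing quality check with inhibition over a set limit, or well fluorescence over plate mean plus 4 SD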;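 note: Nile Red retained in pooled yeast measured as flow cytometry median fluorescence; 0% = buffer negative control and 100% = Enniatin B positive control; higher means more Nile Red kept so more efflux inhibition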
ATG4B inh – ATG4B protease inhibitors, primary screen, biochemical, fluorescence, uHTS; inhibition, % at 8.33 µM; AID 504462, 2011; 0.51% of 340,000 active; ATG4B cleavage of LC3-PLA2, NBD-HPC fluorescence, 1 h; in the data active = inhibition above about 40%
Target sequence (Q9Y4P1 whole entry, looked up): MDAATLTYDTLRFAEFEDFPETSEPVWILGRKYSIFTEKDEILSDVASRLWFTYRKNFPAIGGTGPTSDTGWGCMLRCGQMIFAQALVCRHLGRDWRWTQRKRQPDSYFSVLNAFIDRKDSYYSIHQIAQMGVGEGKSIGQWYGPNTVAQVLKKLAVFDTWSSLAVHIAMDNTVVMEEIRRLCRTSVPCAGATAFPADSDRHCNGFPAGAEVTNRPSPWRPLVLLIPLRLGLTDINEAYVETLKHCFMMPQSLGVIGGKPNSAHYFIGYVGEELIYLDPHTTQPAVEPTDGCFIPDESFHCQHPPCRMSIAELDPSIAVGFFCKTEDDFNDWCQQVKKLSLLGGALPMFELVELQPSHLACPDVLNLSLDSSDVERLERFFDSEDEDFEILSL
Numbers without * were called inactive; ? = inconclusive; . = no result shown; + = active, no number.

SMILES	Mot1-301 SUMO	V-ATPase pH	AI-2 QS modul	Efflux pump inh	ATG4B inh
NC(=S)N/N=C/c1ccc(-c2ccccc2)o1	4	3	?	0	-5
CCCC(C(=O)Nc1cc(S(=O)(=O)N2CCOCC2)ccc1OC)c1ccccc1 (stereo not given)	7	0	19	0	3
O=C(CSc1ccccc1C(=O)O)NC12CC3CC(CC(C3)C1)C2	344	5	-1	0	-5
COc1cccc(C2/C(=C(/O)c3cnn(-c4ccccc4)c3C)C(=O)C(=O)N2CCN(C)C)c1OC (stereo not given)	3	3	19	0	-14
O=C(NCc1ccco1)c1ccc2c(c1)N(Cc1ccc(Cl)cc1)CCS2	-5	14*	15	0	0
O=C(Cn1cccc1C(=O)c1ccccc1)NCCCc1ccccc1	-4	4	10	0	18
O=C(C1CCN(c2ncnc3c2nc2n3CCCCC2)CC1)N1CCN(c2cccc(Cl)c2)CC1	108	-4	.	0	47*
Cn1c(=O)cc(-c2ccccc2)c2ccccc21	95	13*	10	0	2
O=P(c1ccccc1)(c1ccccc1)c1ccc(O)cc1	349*	2	7	0	-2
CC1CCCC(C)N1C(=O)COC(=O)c1ccc(O)cc1 (stereo not given)	1	8	10	0	9
CC(=O)NC(=S)NNC(=O)C(c1ccccc1)c1ccccc1	.	3	-87*	0	0
Cc1scc(C(=O)N/N=C/c2ccc([N+](=O)[O-])o2)c1C	27	0	-91*	0	.
O=c1[nH]c(=O)n(C2CC(O)C(CO)O2)cc1I (stereo not given)	.	5	.	.	18
CN(C)S(=O)(=O)c1ccc(NCC2COc3ccccc3O2)c([N+](=O)[O-])c1 (stereo not given)	-12	-1	8	0	0
OC(c1ccccc1)(c1ccc(F)cc1)C(c1ccccc1)N1CCOCC1 (stereo not given)	68	3	19	0	-7
CCOC(=O)c1c(C)[nH]c(C(=O)NCc2ccco2)c1C	-6	.	9	0	.
CC(=O)Nc1cc2c(cc1NC(=O)Cn1nc(-c3ccc4c(c3)OCCO4)ccc1=O)OCCO2	11	4	19	0	-10
COC(=O)[C@H]1[C@H]2C[C@@H]3c4[nH]c5cc(OC)ccc5c4CCN3C[C@H]2C[C@@H](OC(=O)c2cc(OC)c(OC)c(OC)c2)[C@@H]1OC	351*	0	.	0	-9
O=S1(=O)N=C(N/N=C/c2ccccn2)c2ccccc21	-6	2	-86*	0	-2
CCn1c(-c2ccccc2)ccc(C#N)c1=O	5	-3	-2	0	-6
O=C(N/N=C/c1ccccc1[N+](=O)[O-])C(=O)N1CCCC1	355*	2	2	0	1
Cc1ccc(Nc2c(-c3ccccn3)nc3cccc(C)n23)cc1	-24	0	-80*	0	7
Nc1ncnc(N)c1N=Nc1ccccc1	-4	-2	-18	0	5
CCN(c1ccc(OC)cc1)S(=O)(=O)c1csc(C(N)=O)c1	275*	0	24	0	4
CCCn1cc(CN2CCCC(C(=O)c3ccc4c(c3)OCO4)C2)c(C)n1 (stereo not given)	-3	1	6	0	27
SMILES	Mot1-301 SUMO	V-ATPase pH	AI-2 QS modul	Efflux pump inh	ATG4B inh
CC(C)(C)c1ccc(C(=O)N2CCN(c3ncccn3)CC2)cc1	4	2	16	0	7
Cc1ccc(-c2nnc(SCC(=O)NCCN3C(=O)CSC3=O)n2C)cc1	-13	-4	.	0	-11
CCc1nc(SCC(=O)N2c3ccccc3CC2C)c2c(C)c(C)sc2n1 (stereo not given)	-7	0	14	0	83*
CCc1ccc(NC2=NCC(c3ccccc3)S2)cc1 (stereo not given)	3	5	-95*	0	13
Cc1onc(-c2ccccc2)c1CNC(=O)Nc1ccccc1	-7	-4	-4	0	-2
CCNC(=O)N1CCOCC1	21	0	22	0	7
O=[N+]([O-])c1ccc(-c2ccn[nH]2)o1	24	-2	-129*	0	-9
O=C1C=CC(=O)N1CCNc1ncc(C(F)(F)F)cc1Cl	.	13*	4	.	0
O=C(NCc1ccc2c(c1)OCO2)c1c(O)c2cccc3c2n(c1=O)CCC3	512	30*	20	0	-4
Cc1ccccc1-c1nnc(-c2cccs2)o1	25	-3	30	0	1
CCOC(=O)c1c(NC(=O)c2ccncc2)sc(C)c1C	21	-1	3	0	-10
Cc1ccc(N2C(=O)c3ccc(C(=O)O)cc3C2=O)c(C)c1	313*	-2	28	0	-3
O=C(CCNC(=O)c1ccc([N+](=O)[O-])cc1)Nc1ccc(S(=O)(=O)N2CCOCC2)cc1	66	-2	44	0	-8
N#C/C(=C(/O)C(Cl)c1ccccc1)c1nc2ccccc2s1 (stereo not given)	13	-3	-31	0	8
Cc1ccc([C@@H]2CC=C(C(=O)O)[C@H](c3ccc(Cl)cc3)N2S(=O)(=O)c2ccccc2C)cc1	255*	2	.	1	12
O=C(NNS(=O)(=O)c1ccccc1)c1ccc(S(=O)(=O)N2CCCCC2)cc1	-2	-2	-96*	0	2
CCOc1ccc(N2C(=O)CSC2=S)cc1	97	1	0	0	6
CC1=N/C(=C\c2ccc(OC(C)C)cc2)C(=O)N1c1ccc(C(=O)O)cc1	5	-5	-83*	0	0
Cn1cc([N+](=O)[O-])c(C(=O)Nc2ccc(-c3nc4ccccc4o3)cc2)n1	+	-3	21	0	-5
CCCCCCCN1C2=NCCN2c2ccccc21	187	22*	12	0	10
CCCOc1ccc(C(=O)NNC(=S)NC(=O)c2ccccc2)cc1	-2	-1	-213*	0	3
O=C1CCCC2=C1C(c1ccc(O)c(Br)c1)C1=C(CCCC1=O)N2c1ccccc1	+	0	17	0	-1
Cc1ccc(S(=O)(=O)N2CCCC(c3nc(-c4ccc(C)o4)no3)C2)cc1 (stereo not given)	0	-2	13	0	-15
CCn1cc(S(=O)(=O)CC(=O)Nc2ccc(OC)cc2)c2ccccc21	-15	16*	19	0	-3
COc1ccc(OC)c(Nc2nc3nonc3nc2N2CCCC(C)C2)c1 (stereo not given)	-9	.	17	0	6

Assay outcomes from PubChem BioAssay.
